Screening results deposited in PubChem BioAssay by National Center for Advancing Translational Sciences (NCATS).
Sampled rows, rich in hits. Any-hit rate of the full collection: about 19%.
TDP1 cell CPT = DT40-hTDP1 cell growth loss with CPT; chicken DT40 Tdp1-/-;hTDP1 cells + 20 nM CPT, ATP luminescence, 48 h; Potency, µM (doses to about 46.2 µM), for the others: at the top dose activity change, negative = growth inhibition, actives largely listed as inhibitors; actives 12% (n = 420,000); further: potency means the concentration at half of the fitted maximal effect; nearly all actives have a fitted effect of over 55% in size
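Cell growth measured by CellTiter-Glo luminescence after a minimum 48 h, 37 C compound exposure with 20 nM CPT in Tdp1-knockout DT40 cells stably expressing hTDP1, seeded 400/well; qHTS titration format.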
IL1B secr inh = inflammasome signaling inhibition, IL-1 beta readout; activity change, % at 57.5 µM; actives 4.7% (n = 360,000); THP-1 LPS/ATP IL-1B secretion, AlphaLISA, 16 h; active compounds read low; AID 743279; in the data active means activity change below about -50%; inconclusive means mostly about -30% to -49%
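THP-1 cells pretreated 1 hr with compounds (up to 57.5 uM final), then stimulated with LPS (250 ng/mL final) plus ATP (1.25 mM final); secreted IL-1B measured by AlphaLISA after 16 hr, decreased signal indicating inhibition.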
DT40 TDP1 no CPT = qHTS for Inhibitors of human tyrosyl-DNA phosphodiesterase 1 (TDP1): qHTS in cells in absence of CPT. DT40 Tdp1-/- hTDP1 cells, no CPT, ATP luminescence, 48 h. Potency, µM (top dose mostly 46.2 µM), inactives show at the highest dose activity change, negative = growth inhibition, actives largely listed as inhibitors. actives 15% (n = 420,000). AID 686978, 2013; further: potency means the concentration at half of the fitted maximal effect; nearly all actives have a fitted effect of over 55% in size
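Luminescent ATP content (CellTiter-Glo) served as the growth readout. Knockout chicken DT40 cells expressing human TDP1 were exposed to compounds without camptothecin for a minimum 48 hr at 37 °C.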
TDP1 block = inhibitors of human tyrosyl-DNA phosphodiesterase TDP1 | recombinant TDP1, AlphaScreen DNA substrate cleavage | Potency, µM (doses to about 130 µM), inactives show at the top dose activity change, negative = inhibition, hits mostly inhibitors | actives 0.28% (n = 350,000); further: potency means the concentration at half of the fitted maximal effect; nearly all actives have a fitted effect of over 40% in size
Target sequence (Q9NUW8 whole entry, looked up): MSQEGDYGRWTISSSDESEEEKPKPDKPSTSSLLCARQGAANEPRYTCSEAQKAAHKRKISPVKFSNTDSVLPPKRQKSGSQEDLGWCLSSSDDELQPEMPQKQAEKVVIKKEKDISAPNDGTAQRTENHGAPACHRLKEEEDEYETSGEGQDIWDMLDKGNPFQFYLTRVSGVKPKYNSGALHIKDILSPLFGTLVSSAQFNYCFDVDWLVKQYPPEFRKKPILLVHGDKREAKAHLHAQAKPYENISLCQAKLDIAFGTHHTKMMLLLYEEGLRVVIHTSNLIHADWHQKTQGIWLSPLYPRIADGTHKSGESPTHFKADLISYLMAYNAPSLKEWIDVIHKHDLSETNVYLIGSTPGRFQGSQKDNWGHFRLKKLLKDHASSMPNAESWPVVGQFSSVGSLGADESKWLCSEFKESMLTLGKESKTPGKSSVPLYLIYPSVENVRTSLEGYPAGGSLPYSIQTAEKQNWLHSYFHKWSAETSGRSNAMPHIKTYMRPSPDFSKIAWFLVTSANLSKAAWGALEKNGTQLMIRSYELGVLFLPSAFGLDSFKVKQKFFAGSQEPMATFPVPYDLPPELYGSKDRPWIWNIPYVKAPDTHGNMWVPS
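Recombinant E. coli-expressed Tdp1 (1 nM) preincubated with compound 15 min at RT, then 5'-biotin/3'-phosphotyrosine-FITC DNA substrate (15 nM) added for 5 min. AlphaScreen beads (10 ug/ml) added, 10 min RT; tyrosine-FITC cleavage read as signal loss.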
Giardia kill = kills Giardia lamblia | Giardia lamblia trophozoite viability | activity change, % at 7.66 µM, hits read low | actives 0.15% (n = 340,000); in the data active means activity change below about -80%; inconclusive means between about -30% and that limit;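 further: parasites exposed to compound for two days anaerobically before the ATP read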
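Each well holds 100 Giardia trophozoites and compound. After two days (48 hrs) at 37 deg C in anaerobic conditions, ATP is quantified by luminescence.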
ELG1 repair inh = inhibitors of ELG1-dependent DNA repair in HEK293T cells; HEK293T ELG1-luciferase reporter, luminescence, 16 h; DNA damage induced by 5-fluorouridine; Potency, µM (titrated, usually from 46.1 µM), for the others: at the highest dose activity change, negative = inhibition, most hits filed as inhibitors; actives 2.3% (n = 330,000); AID 504467; further: potency means the concentration at half of the fitted maximal effect; nearly all actives have a fitted effect of over 55% in size
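Cells (2,000 per well) received 5-fluorouridine plus test compound or DMSO and were incubated 16 hr at 37 °C, 5% CO2. Luciferase activity was read by luminescence 30 min after ONE-Glo addition; signal suppression marked inhibition of damage-induced ELG1 function.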
The depositor's hits bear a star; ? = inconclusive; . = no result given; [ ] = remark or other dose. Unless noted, the call rests on the fitted dose curve; in most records, active means well fitted curve in the direction sought with a large enough effect; inconclusive means small, poorly fitted or top-dose-only effect, or another doubt; inactive means no such curve, though single readings can be large; an effect the other way counts as inactive or inconclusive. On the % scale 0 is the no-effect control and ±100 the full control effect.

SMILES	TDP1 cell CPT	IL1B secr inh	DT40 TDP1 no CPT	TDP1 block	Giardia kill	ELG1 repair inh
CCOC(=O)c1[nH]c(C)c(CCC(=O)NCc2cccc(C)c2)c1C	-21%	.	?	5%	.	.
COc1cc(C(=S)N2CCCC2)cc(Cl)c1OCC(=O)Nc1ccc(C)cc1C	13µM*	-16	?	0%	24	?
O=C(CSc1ncn[nH]1)N1CCOCC1	8%	-3	14%	5%	-4	-6%
COc1ccc(Cl)cc1NC(=S)N(CCCN1CCOCC1)Cc1cn(C)c2ccccc12	13µM*	-19	?	5%	16	-26%
CCCNC(=O)c1ccc(COc2ccc(C(C)(C)C)cc2)o1	?	-69*	13µM*	.	-10	0%
c1cc(SSc2ccncc2)ccn1	?	?	16µM*	.	-15	3%
O=C(CNC(=O)c1ccc(Cl)cc1)NC(CO)c1ccccc1 (centres undefined)	33%	33	3%	.	3	1%
CC(C)(C)NC(=O)C(c1ccc(-c2ccccc2)cc1)N(C[C@H]1CC[C@@H]([C@@H]2CC[C@H](CO)O2)O1)C(=O)c1cccc(Cl)c1 (some centres undefined)	?	-65*	?	0%[56.1 µM]	-19	?
CCC1CCc2nc3sc(C(=O)Nc4ccc(F)cc4F)c(N)c3cc2C1 (centres undefined)	8.2µM*	.	?	.	.	.
Cc1cc(N2CCOCC2)nc(-c2ccc([N+](=O)[O-])cc2)n1	?	-12	?	3%	-9	-3%
COc1cc(/C=C/CN2CCOc3ccc(C(O)c4cccnc4)cc3C2)ccc1O (centres undefined)	16%[9.04 µM]	.	?	.	.	.
CC1CCCCC1NC(=O)Cn1cnc2sccc2c1=O (centres undefined)	-27%	-11	-6%	-3%	-14	11%
COc1ccc(-c2oc(NC(=O)CSc3nncn3C)c(C#N)c2-c2ccc(OC)cc2)cc1	?	-8	?	3%	2	18µM*
O=C(O)CC/C(=C\c1ccc(Cl)c([N+](=O)[O-])c1)c1nc2ccccc2s1	?	17	-1%	-3%	-19	-15%
O=S(=O)(c1ccccc1)N1CCC(n2nnc3cc(F)ccc32)CC1	?	-5	-14%	6%	0	?
CCOc1ccc(CN(C)CC(=O)NCc2ccc(F)cc2)cc1	?	5	21µM*	.	-11	-18%
CC(OCC(O)CN(C)Cc1nc2ccccc2c(=O)[nH]1)c1ccc(Cl)cc1 (centres undefined)	18µM*	?	?	7%	19	?
Cc1ccc(C(=O)CN2/C(=C(\O)c3ccccc3)C(=O)c3ccccc3S2(=O)=O)c(C)c1	12µM*	9	16µM*	-1%	-25	-2%
O=C(Nc1ccc(S(=O)(=O)N2CCCC2)cc1)c1ccc([N+](=O)[O-])cc1	1%	4	-15%	0%	-5	9.2µM*
